# Measurements: ChEMBL document CHEMBL3988442, “University of Dundee, Small-Polar-MMV Screening Library” (2021)
# For some of these results: Entries with a potency or affinity are not part of this list.
# Legend:
# Design in all cases: scale not given: direction of the effect not stated beside the values
# [1] = biological target: Protein translocase subunit SecA (Escherichia coli (strain K12)) (UniProt P10408); experiment: Assay to Identify E. coli SecA ATPase Inhibitors; format: functional; conditions: 30 µM
# [2] = biological target: T1, Ubiquitin-activating enzyme e1, putative (Leishmania donovani (strain BPK282A1)) (UniProt E9BSI1); experiment: Leishmania donovani Ubiquitin Activating Enzyme (LdE1); format: functional; conditions: 30 µM
# T1 sequence (whole entry): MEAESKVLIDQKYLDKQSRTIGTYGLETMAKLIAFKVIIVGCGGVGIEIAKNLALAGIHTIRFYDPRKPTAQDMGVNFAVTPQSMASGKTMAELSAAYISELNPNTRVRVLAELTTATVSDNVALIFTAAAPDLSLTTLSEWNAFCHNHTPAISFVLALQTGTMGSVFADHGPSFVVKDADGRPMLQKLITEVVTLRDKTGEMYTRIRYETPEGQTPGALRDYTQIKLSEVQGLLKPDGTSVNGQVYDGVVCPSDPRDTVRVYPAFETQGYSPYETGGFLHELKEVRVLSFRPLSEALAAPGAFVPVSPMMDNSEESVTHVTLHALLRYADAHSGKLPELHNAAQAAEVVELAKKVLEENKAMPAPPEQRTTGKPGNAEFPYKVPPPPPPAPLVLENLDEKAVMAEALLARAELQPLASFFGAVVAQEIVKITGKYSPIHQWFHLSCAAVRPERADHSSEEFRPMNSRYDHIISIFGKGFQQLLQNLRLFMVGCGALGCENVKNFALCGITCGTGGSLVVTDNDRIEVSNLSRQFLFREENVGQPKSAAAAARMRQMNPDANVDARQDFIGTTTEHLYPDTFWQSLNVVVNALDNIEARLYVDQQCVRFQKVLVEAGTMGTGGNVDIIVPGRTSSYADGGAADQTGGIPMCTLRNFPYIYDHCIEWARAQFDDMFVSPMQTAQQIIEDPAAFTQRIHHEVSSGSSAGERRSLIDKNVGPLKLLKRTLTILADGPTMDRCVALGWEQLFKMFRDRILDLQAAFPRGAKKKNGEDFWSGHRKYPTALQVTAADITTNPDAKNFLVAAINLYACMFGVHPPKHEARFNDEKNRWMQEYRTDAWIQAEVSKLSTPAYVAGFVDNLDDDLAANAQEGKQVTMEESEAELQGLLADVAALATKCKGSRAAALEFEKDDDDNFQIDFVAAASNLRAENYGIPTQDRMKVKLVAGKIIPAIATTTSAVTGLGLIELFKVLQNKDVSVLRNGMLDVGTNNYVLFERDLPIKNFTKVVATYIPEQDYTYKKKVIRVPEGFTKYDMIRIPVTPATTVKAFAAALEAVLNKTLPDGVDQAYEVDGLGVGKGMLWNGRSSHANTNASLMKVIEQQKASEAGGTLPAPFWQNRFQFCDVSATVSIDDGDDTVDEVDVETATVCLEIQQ
# [3] = biological target: AMP-activated protein kinase, AMPK (Homo sapiens) (UniProt P54646+O43741+P54619+Q9UGJ0+Q9Y478+Q13131+Q9UGI9); experiment: AMP-dependent Kinase enzyme assay. An in vitro enzyme assay that detects ADP turnover that is directly proportional to AMPK activity. This uses naive AMPK that is activated during the assay with MK-8722; format: functional; conditions: 30 µM
# [4] = biological target: Sialic acid-binding Ig-like lectin 9 (Homo sapiens) (UniProt Q9Y336); experiment: Hs-Siglec9 ALPHAscreen SOP 20170721; conditions: 10 µM
# Trypanosoma cruzi = experiment: Trypanosoma cruzi phosphomannomutase and mannose-1-phosphate guanylyltransferase assay; format: functional; conditions: 10 µM
# [5] = biological target: T2, Arginase-2, mitochondrial (Homo sapiens) (UniProt P78540); experiment: in vitro enzyme assay to detect the production of urea directly proportional to the activity of Arginase II; format: functional; conditions: 33.3 µM; also: in the data most compounds retested in dose-response had high values
# T2 sequence (whole entry): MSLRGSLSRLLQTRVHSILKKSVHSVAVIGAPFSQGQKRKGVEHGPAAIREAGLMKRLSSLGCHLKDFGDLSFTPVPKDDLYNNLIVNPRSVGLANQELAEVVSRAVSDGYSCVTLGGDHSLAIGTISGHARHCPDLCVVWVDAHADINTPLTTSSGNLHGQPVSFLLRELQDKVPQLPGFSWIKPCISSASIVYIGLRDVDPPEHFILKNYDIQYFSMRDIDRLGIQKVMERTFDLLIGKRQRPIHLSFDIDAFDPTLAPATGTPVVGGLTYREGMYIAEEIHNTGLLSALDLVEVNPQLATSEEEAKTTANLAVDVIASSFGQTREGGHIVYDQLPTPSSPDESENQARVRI
# [6] = biological target: T3, Proteasome subunit beta (Trypanosoma cruzi) (UniProt O96673); experiment: Trypanosoma cruzi proteasome chymotrypsin-like activity (TcProtChymo) assay.; also: in the data most compounds retested in dose-response had high values; format: functional; conditions: 9.37 µM
# T3 sequence (whole entry): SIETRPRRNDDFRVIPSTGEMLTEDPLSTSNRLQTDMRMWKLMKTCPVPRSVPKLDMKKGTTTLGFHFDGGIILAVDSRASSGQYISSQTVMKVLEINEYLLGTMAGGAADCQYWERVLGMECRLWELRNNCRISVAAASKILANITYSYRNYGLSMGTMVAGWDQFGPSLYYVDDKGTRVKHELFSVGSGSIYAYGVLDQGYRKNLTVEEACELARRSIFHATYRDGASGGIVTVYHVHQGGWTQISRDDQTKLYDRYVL
# Homo sapiens = species: Homo sapiens; experiment: To identify inhibition of the IFN signalling (Jak-Stat) pathway via expression of an eGFP reporter gene under the control of an IFN-stimulated response element (ISRE) containing MxA promoter.; format: functional; conditions: 30 µM
# [7] = biological target: T4, Tyrosyl-tRNA synthetase, putative (Trypanosoma cruzi (strain CL Brener)) (UniProt Q4DSP6); experiment: Trypanosoma cruzi tyrosyl tRNA synthetase (TcYRS) _High Tyrosine SOP; format: functional; conditions: 30 µM; also: in the data most compounds retested in dose-response had high values
# T4 sequence (whole entry): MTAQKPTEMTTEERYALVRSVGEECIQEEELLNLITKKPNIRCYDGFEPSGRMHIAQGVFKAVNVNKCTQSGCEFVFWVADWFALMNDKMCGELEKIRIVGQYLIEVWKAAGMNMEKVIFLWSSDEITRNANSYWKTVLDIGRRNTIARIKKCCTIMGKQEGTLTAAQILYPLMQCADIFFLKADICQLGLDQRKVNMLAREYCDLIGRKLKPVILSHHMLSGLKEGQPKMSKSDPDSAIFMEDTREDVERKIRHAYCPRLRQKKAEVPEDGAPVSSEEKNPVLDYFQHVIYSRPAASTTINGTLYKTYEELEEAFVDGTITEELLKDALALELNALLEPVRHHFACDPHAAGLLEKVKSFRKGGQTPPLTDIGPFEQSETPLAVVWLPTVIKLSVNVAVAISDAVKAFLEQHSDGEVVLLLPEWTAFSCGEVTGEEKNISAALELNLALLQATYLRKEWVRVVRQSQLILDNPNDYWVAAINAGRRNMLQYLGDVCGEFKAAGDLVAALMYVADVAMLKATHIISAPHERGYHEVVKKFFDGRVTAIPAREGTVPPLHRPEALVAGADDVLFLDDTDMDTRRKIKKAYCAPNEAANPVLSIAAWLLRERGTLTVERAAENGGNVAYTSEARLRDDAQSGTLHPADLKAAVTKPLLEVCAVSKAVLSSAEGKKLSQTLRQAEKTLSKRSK
# [8] = biological target: T4, Tyrosyl-tRNA synthetase, putative (Trypanosoma cruzi (strain CL Brener)); experiment: Trypanosoma cruzi tyrosyl tRNA synthetase (TcYRS) SOP; format: functional; conditions: 30 µM
# [9] = biological target: Chromo domain-containing protein 1 (Saccharomyces cerevisiae (strain ATCC 204508 / S288c) (Baker's yeast)) (UniProt P32657); experiment: ScCHD-1 Enzyme Inhibition Assay; format: functional; conditions: 30 µM; also: in the data most compounds retested in dose-response had high values
# Chain of Chromo domain-containing protein 1 (Saccharomyces cerevisiae (strain ATCC 204508 / S288c) (Baker's yeast)) (P32657 whole entry, the tested form may be a part): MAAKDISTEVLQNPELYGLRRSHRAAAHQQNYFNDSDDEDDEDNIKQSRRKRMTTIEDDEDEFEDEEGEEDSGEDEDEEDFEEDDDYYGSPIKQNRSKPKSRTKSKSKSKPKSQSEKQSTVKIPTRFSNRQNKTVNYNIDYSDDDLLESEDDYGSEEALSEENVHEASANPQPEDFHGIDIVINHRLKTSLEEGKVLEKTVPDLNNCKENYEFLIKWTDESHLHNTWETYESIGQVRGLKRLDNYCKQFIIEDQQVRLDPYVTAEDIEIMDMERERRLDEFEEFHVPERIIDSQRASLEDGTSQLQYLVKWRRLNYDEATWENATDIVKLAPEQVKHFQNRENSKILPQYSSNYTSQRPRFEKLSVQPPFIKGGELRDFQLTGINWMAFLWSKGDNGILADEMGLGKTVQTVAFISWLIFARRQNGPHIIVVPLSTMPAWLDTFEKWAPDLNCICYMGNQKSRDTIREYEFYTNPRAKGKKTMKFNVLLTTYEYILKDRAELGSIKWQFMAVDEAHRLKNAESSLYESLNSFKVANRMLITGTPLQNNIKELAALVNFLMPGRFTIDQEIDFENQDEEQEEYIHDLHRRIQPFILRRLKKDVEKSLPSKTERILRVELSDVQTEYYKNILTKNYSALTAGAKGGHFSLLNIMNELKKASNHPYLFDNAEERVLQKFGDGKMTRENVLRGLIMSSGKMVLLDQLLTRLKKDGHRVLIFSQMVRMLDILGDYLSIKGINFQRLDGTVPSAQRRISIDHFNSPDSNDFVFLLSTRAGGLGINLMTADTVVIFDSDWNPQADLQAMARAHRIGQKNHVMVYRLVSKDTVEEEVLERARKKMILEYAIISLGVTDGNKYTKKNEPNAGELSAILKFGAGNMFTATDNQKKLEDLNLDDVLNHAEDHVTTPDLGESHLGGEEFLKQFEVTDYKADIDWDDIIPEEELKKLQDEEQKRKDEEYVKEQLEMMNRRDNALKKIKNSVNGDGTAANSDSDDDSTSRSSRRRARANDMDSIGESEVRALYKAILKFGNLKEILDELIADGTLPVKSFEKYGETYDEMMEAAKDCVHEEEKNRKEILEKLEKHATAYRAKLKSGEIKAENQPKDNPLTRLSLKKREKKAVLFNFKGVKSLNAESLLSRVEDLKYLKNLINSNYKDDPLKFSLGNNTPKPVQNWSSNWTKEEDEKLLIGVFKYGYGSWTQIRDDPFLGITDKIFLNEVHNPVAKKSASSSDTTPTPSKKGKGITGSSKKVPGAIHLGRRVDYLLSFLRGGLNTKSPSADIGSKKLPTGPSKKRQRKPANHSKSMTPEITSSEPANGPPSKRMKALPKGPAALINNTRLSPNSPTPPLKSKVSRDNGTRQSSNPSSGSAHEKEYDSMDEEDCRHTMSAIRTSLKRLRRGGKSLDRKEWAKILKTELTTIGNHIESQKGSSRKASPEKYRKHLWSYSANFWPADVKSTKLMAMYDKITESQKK
# Chain of Sialic acid-binding Ig-like lectin 9 (Homo sapiens) (Q9Y336 whole entry): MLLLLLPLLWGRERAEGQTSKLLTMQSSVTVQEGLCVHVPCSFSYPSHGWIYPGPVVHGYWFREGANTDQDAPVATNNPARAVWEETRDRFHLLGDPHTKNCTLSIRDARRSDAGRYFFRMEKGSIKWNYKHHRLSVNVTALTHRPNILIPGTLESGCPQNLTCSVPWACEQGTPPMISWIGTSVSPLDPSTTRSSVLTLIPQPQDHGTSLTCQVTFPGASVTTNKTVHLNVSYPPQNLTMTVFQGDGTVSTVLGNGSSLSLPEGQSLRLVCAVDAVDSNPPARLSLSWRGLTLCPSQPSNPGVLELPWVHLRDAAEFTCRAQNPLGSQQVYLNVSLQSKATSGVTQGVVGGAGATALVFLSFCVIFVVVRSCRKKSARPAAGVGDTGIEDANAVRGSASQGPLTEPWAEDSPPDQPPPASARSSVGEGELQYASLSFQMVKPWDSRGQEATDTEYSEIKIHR
# Chain of Protein translocase subunit SecA (Escherichia coli (strain K12)) (P10408 whole entry): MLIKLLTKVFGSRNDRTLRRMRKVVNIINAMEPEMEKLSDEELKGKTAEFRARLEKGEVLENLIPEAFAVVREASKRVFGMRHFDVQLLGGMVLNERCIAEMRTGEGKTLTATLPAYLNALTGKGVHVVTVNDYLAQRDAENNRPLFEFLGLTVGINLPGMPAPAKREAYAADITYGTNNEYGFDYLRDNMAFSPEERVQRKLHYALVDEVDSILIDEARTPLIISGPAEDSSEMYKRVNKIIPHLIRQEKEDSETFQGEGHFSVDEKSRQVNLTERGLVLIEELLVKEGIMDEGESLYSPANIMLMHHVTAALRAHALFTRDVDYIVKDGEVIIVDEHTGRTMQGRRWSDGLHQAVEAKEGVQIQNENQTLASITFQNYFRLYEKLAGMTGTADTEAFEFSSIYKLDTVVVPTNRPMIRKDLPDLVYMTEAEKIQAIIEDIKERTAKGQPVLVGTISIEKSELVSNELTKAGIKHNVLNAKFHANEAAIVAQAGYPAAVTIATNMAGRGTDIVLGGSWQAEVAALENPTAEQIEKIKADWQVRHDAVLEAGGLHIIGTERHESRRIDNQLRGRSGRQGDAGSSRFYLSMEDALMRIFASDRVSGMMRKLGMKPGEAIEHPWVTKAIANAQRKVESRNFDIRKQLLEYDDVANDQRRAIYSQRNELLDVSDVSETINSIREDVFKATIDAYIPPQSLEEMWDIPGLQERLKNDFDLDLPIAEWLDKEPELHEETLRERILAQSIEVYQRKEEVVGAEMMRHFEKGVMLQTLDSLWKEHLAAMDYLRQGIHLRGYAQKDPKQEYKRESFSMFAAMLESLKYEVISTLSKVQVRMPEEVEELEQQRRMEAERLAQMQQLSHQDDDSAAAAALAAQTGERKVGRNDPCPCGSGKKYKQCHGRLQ
Compound,Percent Effect [1] [%],Percent Effect [2] [%],Percent Effect [3] [%],Percent Effect [4] [%],Percent Effect (Trypanosoma cruzi) [%],Percent Effect [5] [%],Percent Effect [6] [%],Percent Effect (Homo sapiens) [%],Percent Effect [7] [%],Percent Effect [8] [%],Percent Effect [9] [%]
CCNC(=O)N1CCCC(c2noc(CC)n2)C1 (stereo unspecified),-3.36,13,3.81,9.2,4.6,3.16,5.09,7.39,5.71,11.8,-13.2
NC(=O)NCC(=O)N1C[C@H]2CC[C@@H]1CN(Cc1ccccc1)C2,-4.49,5.48,6.44,-9.32,-0.979,-6.82,11.4,-13.6,6.45,7.5,-5.72
CCn1c(C)nnc1CN(C)C1CCN(CCCOC)C1 (stereo unspecified),-1.09,18.2,-9.12,4.71,3.82,6.11,11.7,-2.93,7.62,25.9,-10.1
Cc1n[nH]c(C2CN(C(=O)Cn3ccccc3=O)CCO2)n1 (stereo unspecified),-8.02,1.27,4.25,2.29,-1.13,2.37,6.35,1.57,0,2.53,-9.48
Cc1ccc(NC2CCN(C(=O)Cc3csc(C)n3)CC2)nn1,-0.935,21.6,-5.18,-3.82,-8.02,1.2,18.6,4.91,7.39,16.1,-4.45
Cc1nn(C)c2c(NCc3ccccc3F)nc(C3CC3)nc12,-4.24,13,15.3,12.8,9.14,-63.5,20.6,38.1,-3.23,13.6,-3.61
Cc1cc2ccccc2n1CCC(=O)NCc1ncc[nH]1,-2.35,14.9,6.43,-8.05,-4.74,-1.16,15.6,13.5,11.8,16.9,-9.55
CNc1cc(C2CCCN2Cc2ccccc2OCC(=O)O)ccn1 (stereo unspecified),-3.95,1.35,11.6,2.57,-3.16,0.232,2.34,4.49,5.38,9.09,-8.55
O=C1NCC[C@]12CN(Cc1ccoc1)C[C@H]2c1ccccc1,4.22,15.6,11.9,-15.6,-8.38,1.94,13.8,11,4.23,6.41,-8.29
N#Cc1ccccc1OCCN1CCCC1Cn1cccn1 (stereo unspecified),-0.713,-5.41,-5.48,8.98,5.75,-3.61,-5.22,-12.9,2.46,11.1,-5.36
CN(CCC#N)C(=O)CN1CCCC1c1ccsc1 (stereo unspecified),-7.51,0,-7.58,1.78,-3.62,0.924,-1.26,11.9,-2.97,-1.22,7.91
